Among the data in PubChem BioAssay (NCI) are growth inhibition values, retold here.

Compounds without any hit were thinned out: in the full panel of roughly 79,000, 15% have a hit. Unmarked numbers belong to inactive results. Activity calls are given as the source filed them. Cut-off read from the data, not from the text of the source: active = growth inhibition above about 70%; inactive = the rest.

Assay [1] in a line: NCI Yeast Anticancer Drug Screen. Data for the rad50 strain (AID 155).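 Note: 0% = growth of vehicle-only cultures of the same strain.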 The following applies: S. cerevisiae rad50 strain growth inhibition; at 50.0 µM; active compounds read high. The procedure, abridged:
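Genetically altered yeast (DNA repair pathway); compound treatment; growth inhibition vs vehicle ctrl.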

Assay [2] is described as follows: NCI Yeast Anticancer Drug Screen. Data for the sgs1 mgt1 strain (AID 161).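 Note: 0% = growth of cultures given vehicle only.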 The following applies: S. cerevisiae sgs1 mgt1 strain, at 50.0 µM, active compounds read high. The procedure, abridged:
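Growth of a repair-deficient yeast mutant was monitored after compound treatment and expressed as inhibition relative to vehicle-treated cultures.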

The nature of assay [3]: NCI Yeast Anticancer Drug Screen. Data for the cln2 rad14 strain (AID 165).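 Note: 0% = growth equal to vehicle treated cultures.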 The following applies: S. cerevisiae cln2 rad14 strain, at 50.0 µM, active compounds read high. The procedure, abridged:
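Growth inhibition, relative to vehicle-treated controls, is the read-out. The test organism is a yeast strain with defined genetic alterations, cln2 rad14.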

Assay [4] can be described thus: NCI Yeast Anticancer Drug Screen. Data for the bub3 strain (AID 167). The following applies: S. cerevisiae bub3 mutant strain, at 50.0 µM, active compounds read high. The procedure, abridged:
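Yeast carrying a defined mutation is treated with each compound, and growth is compared with that of vehicle-exposed cells to give inhibition.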

Assay [5] can be described thus: NCI Yeast Anticancer Drug Screen. Data for the mlh1 rad18 strain (AID 175). The following applies: S. cerevisiae mlh1 rad18 strain growth inhibition; at 50.0 µM; active compounds read high. The procedure, abridged:
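Cells of a genetically altered yeast strain, deficient in DNA damage repair, were treated with compound. Their growth was then compared with that of vehicle-treated cultures to give inhibition.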

Regarding `CNc1nc2c(C)ccc3[nH]c(NC)nc3c-2n1`, the growth inhibition in assay [1] was -22.2%; in assay [2] it was -6.65%; in assay [3] it was 1.95%; in assay [4], -41.4%; in assay [5], -15.9%.

For `CCCCCCOC(=O)NC1c2ccccc2Oc2ccccc21`, the growth inhibition in assay [1] is -0.35%; in assay [2], 10.1%; in assay [3], -7.2%; in assay [4], 7.45%; in assay [5], 3.15%.

For the compound `CC(=O)C1CCC2C3CC=C4CC(O)C=CC4(C)C3CCC12C` (stereo not drawn), the growth inhibition in assay [1] was 7.6%; in assay [2] it was 11.2%; in assay [3] it was -1.65%; in assay [4], 5.1%; in assay [5] it was 17.9%.

`COc1ccc(-c2cc(O)cc(C)c2N)c(OC)c1OC`: the growth inhibition in assay [1] was 17.1%; in assay [2], 17.4%; in assay [3] it was 7.9%; in assay [4] it was -3.45%; in assay [5], 17.4%.

Take `COc1cc(CCCOC(=O)/C=C/c2ccc(O)c(O)c2)cc(O)c1O`: the growth inhibition in assay [1] is 19.1%; in assay [2], 1.05%; in assay [3], -17.4%; in assay [4] it was -0.8%; in assay [5], -72.4%.

Regarding `CCCC(CCc1ccccc1)C(N)=O` (stereo not drawn), the growth inhibition in assay [1] was 1.4%; in assay [2], 9.15%; in assay [3], -7.35%; in assay [4] it was 10.8%; in assay [5], -1.9%.

In the case of `O=C(CC1(O)C(=O)Nc2ccccc21)c1ccc(O)cc1O` (stereo not drawn), the growth inhibition is 13.2% in assay [1]; 12.1% in assay [2]; 26.4% in assay [3]; 14.3% in assay [4]; 18.6% in assay [5].

As for `O=C1c2ccccc2C(=O)C1(O)c1c[nH]c2ccccc12`, the growth inhibition in assay [1] is -1.55%; in assay [2], 4.25%; in assay [3] it was 6.85%; in assay [4], -18%; in assay [5] it was 23.6%.

Regarding `O=C(O)c1ccccc1CC(C(=O)O)C(=O)O`, the growth inhibition in assay [1] is 14.8%; in assay [2] it was 3%; in assay [4] it was -0.6%; in assay [5], 6.15%.

Consider `CCOC(=O)C1=C(C)N(NC(=O)OC)C2(N)N(NC(=O)OC)C(C)=C(C(=O)OCC)C12C#N` (stereo not drawn), for which the growth inhibition in assay [1] is -13.3%; in assay [2] it was -7.45%; in assay [3], -5.7%; in assay [4], 2.5%; in assay [5], -18.4%.

Consider `CSc1nc(C=O)nc(SC)n1`, for which the growth inhibition in assay [1] is 1.25%; in assay [2], 9.1%; in assay [3], -11.3%; in assay [4] it was 3.45%; in assay [5], -17.1%.

In the case of `O=C(Nc1ccc(Cl)c(Cl)c1)c1ccc(C(=O)Nc2ccc(Cl)c(Cl)c2)cc1`, the growth inhibition in assay [1] is 8.35%; in assay [2], 25.1%; in assay [3], -18.9%; in assay [4], -4.85%; in assay [5], 30.3%.

In the case of `COC(=O)C1CC2CC1C1C2SC(F)(F)C1(F)F` (stereo not drawn), the growth inhibition in assay [1] was 0.2%; in assay [2], 6.4%; in assay [3], 7.8%; in assay [4] it was -5%; in assay [5], 17.1%.

As for `CC(=O)OC/C=C(\C)CCC=C(C)C`, the growth inhibition in assay [1] is -21.6%; in assay [2], -12.2%; in assay [3], -6.65%; in assay [4] it was -0.55%; in assay [5], -5.15%.

For the compound `Cc1cc2c(cc1C)NC1=C(N2)OC(c2ccc(Cl)cc2)C1=O` (stereo not drawn), the growth inhibition in assay [1] is 19.9%; in assay [2] it was 44.6%; in assay [3], 2%; in assay [4], 21.1%; in assay [5], 44.1%.

Turning to `COc1ccc2c(N=[N+]=[N-])c(-c3ccccc3)c(=O)oc2c1`, the growth inhibition in assay [1] was 11.8%; in assay [2], 35.6%; in assay [3] it was 17.2%; in assay [4], 3.15%; in assay [5], 30.9%.

As to `Nc1nnc2c(=O)[nH]cnc2n1`, the growth inhibition was 2.25% in assay [1]; -29.2% in assay [2]; -14.4% in assay [3]; -12.2% in assay [4]; -7.35% in assay [5].

On to `O=[N+]([O-])c1ccccc1S(=O)(=O)NC1c2ccccc2Oc2ccccc21`, for which the growth inhibition in assay [1] is 31.9%; in assay [2] it was 19.4%; in assay [3] it was 2.75%; in assay [4], -0.8%; in assay [5], 43.6%.

Regarding `CC1(C)N=C(N)NC(Nc2ccc(Cl)cc2)=N1`, the growth inhibition in assay [1] was 9.6%; in assay [2] it was 10.8%; in assay [3], -20.8%; in assay [4] it was 14.6%; in assay [5], 33.6%.

For the compound `Cc1ccccc1C(=O)N1CCOCC1`, the growth inhibition in assay [1] is -10.9%; in assay [2], -0.1%; in assay [3], -13.4%; in assay [4] it was 16.1%; in assay [5], 21.4%.

Turning to `O=C(COc1ccccc1)OC1CCCC1`, the growth inhibition in assay [1] is 17.6%; in assay [2] it was -9.8%; in assay [4], -3.05%; in assay [5] it was 4.55%.

As to `CCCCCCCCCC(C)(O)C(N)=O` (stereo not drawn), the growth inhibition was 15.1% in assay [1]; 13.2% in assay [2]; -21.6% in assay [3]; -5.65% in assay [4]; 9.65% in assay [5].

In the case of `C1CSCCSCCCSCCSCCCSCCSCCCSCCSC1`, the growth inhibition is 21.2% in assay [1]; 45.9% in assay [2]; 13.4% in assay [3]; 21.1% in assay [4]; 44.6% in assay [5].

Turning to `CCCCCCC1NC(=S)N(c2ccccc2)C1=O` (stereo not drawn), the growth inhibition is -12.1% in assay [1]; 48.5% in assay [2]; -5% in assay [3]; 21.2% in assay [4]; -6.2% in assay [5].

For the compound `O=C(Nc1ccc(Br)cc1)c1cc(Cl)cc(Cl)c1Br`, the growth inhibition in assay [1] is -23.4%; in assay [2] it was -16.8%; in assay [3], -11.6%; in assay [4] it was 2.85%; in assay [5], 27.7%.

For the compound `O=C1CCC(CC2CCCCC2)CC1`, the growth inhibition in assay [1] was -6.7%; in assay [2], -2.8%; in assay [3], -58.6%; in assay [4] it was -17.7%; in assay [5] it was -12.2%.

On to `CSC1(C)CC2C(CC1N1CCCCC1)C2(C)C` (stereo not drawn), for which the growth inhibition in assay [1] was -28.4%; in assay [2], -46.4%; in assay [3] it was 5.8%; in assay [4], -24%; in assay [5] it was -35.9%.

Consider `CN(C)CCCNc1ccc2nnn3c4ccc([N+](=O)[O-])cc4c(=O)c1c23`, for which the growth inhibition in assay [1] is 68.8%; in assay [2], 45.8%; in assay [3], 55.1%; in assay [4] it was 65.7%; in assay [5], 80% (active).

On to `CCCCCN(CCOC(=O)c1ccc([N+](=O)[O-])cc1)CCOC(=O)c1ccc([N+](=O)[O-])cc1`, for which the growth inhibition in assay [1] was 7.5%; in assay [2] it was 7.25%; in assay [3] it was 7.8%; in assay [4] it was -2.6%; in assay [5], 7.45%.

With `O=C(OC1CCc2ccccc2C1)c1ccc(N=Nc2ccccc2)cc1` (stereo not drawn), the growth inhibition in assay [1] was 24.5%; in assay [2] it was 20.7%; in assay [3] it was -39.8%; in assay [4], 5.95%; in assay [5] it was 18.9%.

For the compound `COc1cc(C2(C)OC(=O)c3ccccc32)c(OC)c2ccccc12` (stereo not drawn), the growth inhibition is 27.9% in assay [1]; 30.4% in assay [2]; 31.3% in assay [3]; 30.9% in assay [4]; 14.2% in assay [5].

As to `Cn1c2ccccc2c2[nH]c3ccccc3c(=O)c21`, the growth inhibition in assay [1] is 54.5%; in assay [2], -15.1%; in assay [3] it was -8.95%; in assay [4] it was -11.4%; in assay [5] it was 28.6%.

Turning to `CCN(CC)c1ccc(N=C2C=CC(=O)C(NC(C)=O)=C2)c(C)c1`, the growth inhibition is -13.2% in assay [1]; 29.2% in assay [2]; -8.15% in assay [3]; 14.1% in assay [4]; 13.3% in assay [5].

Turning to `NC(CSSCC(N)Cc1ccccc1)Cc1ccccc1` (stereo not drawn), the growth inhibition in assay [1] is -4.25%; in assay [2], -9.2%; in assay [3], 14.8%; in assay [4] it was -27.5%; in assay [5], 25.9%.

As for `O=c1nnc(O)c2ccn(O)cc1-2`, the growth inhibition is -34.6% in assay [1]; 1.65% in assay [2]; -40.1% in assay [3]; -8.95% in assay [4]; -7.4% in assay [5].
